Screening results: PubChem BioAssay, National Center for Advancing Translational Sciences (NCATS)
BRCA1 expr act: qHTS Assay to Identify Small Molecule Activators of BRCA1 Expression; AID 624202, 2012; MCF7-BRCA1-FFLuc reporter, luminescence, 48 h; response scale: scaled: vehicle 0%, 10 µM genistein 100%; 1.1% of 380,000 active; Potency, µM (series often up to 46.1 µM), for inactives: top-dose activation, most hits filed as activators; also: potency is read from the fitted curve at half-maximal effect; nearly all actives have a fitted effect of over 80% in size
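48 h compound treatment of MCF7-BRCA1-FFLuc cells (phenol-red free MEM, 37 °C), then 15 min with luciferase substrate and luminescence imaging.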
VDR inhibitor: Inhibitors of the vitamin D receptor (VDR): qHTS. Vitamin D3 receptor (Homo sapiens), P11473. VDR-SRC2-3 peptide fluorescence polarization, 2 h. Potency, µM, for inactives: max response, negative = inhibition, actives largely listed as inhibitors. 0.93% of 400,000 active; also: potency is read from the fitted curve at half-maximal effect; % is scaled to controls: 0 for no effect and ±100 for the full control effect
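FP read-out; VDR + SRC2-3 coactivator peptide; 23 nl compound by pintool; 2 h RT incubation; reagents held at 4 deg C, protected from light.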
Tb PFK inh: qHTS Assay to Find Inhibitors of T. brucei phosphofructokinase; T. brucei PFK, ADP-Glo luminescence; Potency, µM (top dose mostly 57.5 µM), inactives show top-dose activity, negative = inhibition, most hits filed as inhibitors; 0.17% of 330,000 active;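 also: potency is read from the fitted curve at half-maximal effect; 0% = uninhibited 1x PFK enzyme wells and -100% = no-enzyme wells; nearly all actives have a fitted effect of over 60% in size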
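1.25 nM PFK with 0.5 mM F6P and 0.1 mM ATP in 0.1 M TEA pH 8.0, 5 mM MgCl2, incubated 45 min at room temperature; ADP measured by ADP-Glo luminescence; compounds titrated up to 57 uM.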
PLK1 PBD block: qHTS for Inhibitors of PLK1-PDB (polo-like kinase 1 - polo-box domain): Primary Screen. 2.8% of 360,000 active. AID 720504, 2013. Serine/threonine-protein kinase PLK1 (Homo sapiens), P53350. Potency, µM, without a hit: max response, negative = inhibition, usual class: inhibitors. Plk1 PBD binding of FITC phosphopeptide, fluorescence polarization; also: potency is read from the fitted curve at half-maximal effect; series mostly up to about 57 µM; % is scaled to controls: 0 for no effect and ±100 for the full control effect; nearly all actives have a fitted effect of over 65% in size
Target sequence (P53350 whole entry, looked up, the tested form may be a part): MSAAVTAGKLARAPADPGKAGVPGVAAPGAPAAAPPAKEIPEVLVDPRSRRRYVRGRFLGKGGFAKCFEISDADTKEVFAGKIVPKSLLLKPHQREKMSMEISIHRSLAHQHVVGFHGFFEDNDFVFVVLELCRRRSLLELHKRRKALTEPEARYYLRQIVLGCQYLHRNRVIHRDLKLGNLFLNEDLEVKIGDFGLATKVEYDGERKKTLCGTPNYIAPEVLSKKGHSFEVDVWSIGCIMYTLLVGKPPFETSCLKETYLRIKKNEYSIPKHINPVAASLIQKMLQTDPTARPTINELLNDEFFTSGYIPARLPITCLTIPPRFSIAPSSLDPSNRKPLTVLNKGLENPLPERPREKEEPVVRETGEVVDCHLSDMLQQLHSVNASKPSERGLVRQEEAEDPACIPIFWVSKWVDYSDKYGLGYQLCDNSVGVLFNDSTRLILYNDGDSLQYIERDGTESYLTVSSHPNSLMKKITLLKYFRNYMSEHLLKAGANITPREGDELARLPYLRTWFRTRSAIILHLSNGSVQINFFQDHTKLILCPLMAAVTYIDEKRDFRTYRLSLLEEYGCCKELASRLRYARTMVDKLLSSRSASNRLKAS
USP1 UbRho: Inhibitors of USP1/UAF1: Hit Validation in Primary Assay; 50% of 50 active; Potency, µM (highest dose often 56.8 µM), for the others: at the highest dose activity change, negative = inhibition, most hits filed as inhibitors; AID 540327, 2011; shares compounds with VDR inhibitor; Ub-Rhodamine cleavage, fluorescence kinetic read
VDR confirm: qHTS for Inhibitors of the vitamin D receptor (VDR): Hit Validation in Primary Screen. AID 602199, 2012. Potency, µM, most hits filed as inhibitors. 89% of 840 active. VDR-coactivator inhibition assay, qHTS confirmation. shares compounds with VDR inhibitor; also: potency is read from the fitted curve at half-maximal effect
VDR FP fluor: qHTS for Inhibitors of the vitamin D receptor (VDR): Hit Validation using a Fluorescein Assay; 48% of 840 active; Potency, µM (series often up to 57.1 µM), inactives show top-dose activity change, negative = inhibition, usual class: inhibitors; VDR-coactivator binding, fluorescein fluorescence polarization; shares compounds with VDR inhibitor; AID 602200, 2012; also: potency is read from the fitted curve at half-maximal effect
VDR bla: qHTS for Inhibitors of the vitamin D receptor (VDR): Hit Validation using a Beta-Lactamase Assay | 23% of 840 active | VDR beta-lactamase reporter cells, FRET ratio; cells co-treated with VDR agonist LG190178 | Potency, µM (titrated, usually from 46.1 µM), inactives show top-dose activity change, negative = inhibition, most hits filed as inhibitors | AID 602202, 2012 | shares compounds with VDR inhibitor; also: potency is read from the fitted curve at half-maximal effect; % is scaled to controls: 0 for no effect and ±100 for the full control effect
VDR viability: qHTS for Inhibitors of the vitamin D receptor (VDR): Hit Validation using a Cytotoxicity Assay. shares compounds with VDR inhibitor. cytotoxicity counter-screen, cell viability, qHTS. Potency, µM (series often up to 48.3 µM), inactives show at the highest dose activity change, negative = cytotoxicity, most hits filed as cytotoxic. 18% of 840 active;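 also: potency is read from the fitted curve at half-maximal effect; plate controls were DMSO for no effect and high-concentration cycloheximide for full effect; nearly all actives have a fitted effect of over 75% in size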
TbPYK confirm: qHTS of Trypanosoma Brucei Inhibitors: Confirmatory Assay for Cherry-picked Compounds; shares compounds with PLK1 PBD block; recombinant TbPYK, Kinase-Glo ATP luminescence; Potency, µM (doses to about 76.9 µM), for inactives: top-dose activity change, negative = inhibition, most hits filed as inhibitors; 67% of 890 active; AID 720569, 2013; also: potency is read from the fitted curve at half-maximal effect; % is scaled to controls: 0 for no effect and ±100 for the full control effect; nearly all actives have a fitted effect of over 70% in size
TbPYK ADP-Glo: qHTS of Trypanosoma Brucei Inhibitors: Orthogonal Assay for Cherry-picked Compounds; recombinant TbPYK, ADP-Glo luminescence, 60 min; AID 720584, 2013; shares compounds with PLK1 PBD block; 62% of 890 active; Potency, µM (series often up to 76.9 µM), for the others: at the highest dose activity change, negative = inhibition, hits mostly inhibitors; also: potency is read from the fitted curve at half-maximal effect; % is scaled to controls: 0 for no effect and ±100 for the full control effect; nearly all actives have a fitted effect of over 75% in size
The depositor's hits bear a star; ? = inconclusive; nt = no result shown. A selection: hits, their analogues and other compounds. The true share with any hit is near 3.9%. Calls follow the shape of the dose curve; as a rule, active = well fitted curve in the direction sought with a large enough effect; inconclusive = small, poorly fitted or top-dose-only effect, or another doubt; inactive = no such curve, though single readings can be large; an effect the other way counts as inactive or inconclusive.

SMILES | BRCA1 expr act | VDR inhibitor | Tb PFK inh | PLK1 PBD block | VDR confirm | VDR FP fluor | VDR bla | VDR viability | others
Oc1ccc2c3c1O[C@H]1c4[nH]c5c(c4C[C@@]4(O)[C@@H](C2)N(CC2CC2)CC[C@]314)C[C@]1(O)[C@H]2Cc3ccc(O)c4c3[C@@]1(CCN2CC1CC1)[C@@H]5O4 | nt | 6.9% | nt | nt | nt | nt | nt | nt
Cc1cccc(NC(=O)Cn2cc(C(=O)c3ccccc3)c3ccccc32)c1C | nt | -1.3% | nt | nt | nt | nt | nt | nt
CCOc1ccc(N2C(=O)NC(=O)/C(=C\c3cc(OC)c(OC)cc3[N+](=O)[O-])C2=O)cc1 | -20.1% | 31.6µM* | 1.3% | 31.8% | 16.8* | 12.6µM* | 25.8% | 5.5%
Nc1ccc2c(c1)Cc1ccccc1-2 | 108.9% | -19.5% | -0.4% | -23.8% | nt | nt | nt | nt
O=C(OCCN1CCCCC1)C(O)(c1ccccc1)c1ccccc1 | nt | 0.5% | nt | nt | nt | nt | nt | nt
O=C(O)Cn1cc(/C=C2\C(=O)NC(=O)N(c3ccc(F)cc3)C2=O)c2ccccc21 | nt | nt | -5.2% | nt | nt | nt | nt | nt
COc1cc(/C=C/[N+](=O)[O-])ccc1O | -23.1% | 28.2µM* | 23.3% | 18.9µM* | 29.9* | ? | ? | ?
Oc1ccc2c3c1O[C@H]1[C@H](O)CC[C@@]4(O)[C@@H](C2)N(CC2CC2)CC[C@]314 | nt | 11.9% | nt | nt | nt | nt | nt | nt
O=C1NC(=O)N(CCc2ccc(F)cc2)C(=O)/C1=C/c1cccs1 | -25.2% | 17.8µM* | 1.0% | 1.06µM* | 9.47* | ? | 18.9% | 6.8%
Cc1ccc(NS(=O)(=O)c2ccc(Cl)c(N=Nc3c(O)[nH]c(=O)[nH]c3=O)c2)cc1Cl | -25.0% | ? | 7.3% | ? | nt | nt | nt | nt
CCCC[C@H]1C(=O)O[C@H](C)[C@H](NC(=O)c2cccc(NC=O)c2OC)C(=O)O[C@@H](C)[C@@H]1OC(=O)CC(C)C | nt | 0.8% | nt | nt | nt | nt | nt | nt
O=C(Nc1ccc(OC(F)(F)F)cc1)c1cccn(Cc2ccccc2Cl)c1=O | 10.1% | 20.1% | nt | nt | nt | nt | nt | nt
Cn1cccc1/C=C1\C(=O)NC(=O)N(Cc2ccccc2Cl)C1=O | -0.2% | 0.2% | 0.6% | ? | nt | nt | nt | nt
Cc1ccccc1-n1c(/C=C/c2ccccc2F)nc2ccccc2c1=O | nt | -6.3% | nt | nt | nt | nt | nt | nt
CNC(=O)OCC[N+](C)(C)C | nt | 9.3% | nt | nt | nt | nt | nt | nt
O=C1NC(=O)N(c2ccccc2)C(=O)/C1=C\c1ccccc1[N+](=O)[O-] | 9.2% | 44.7µM* | 1.3% | ? | 21.2* | 28.2µM* | 23.9% | 6.0%
O=C1NC(=O)N(CCC2=CCCCC2)C(=O)/C1=C\c1cccs1 | -21.3% | 44.7µM* | -9.5% | 1.06µM* | 8.44* | ? | 4.4% | -27.6%
CC(C)n1c(O)c(C2c3cc(Cl)ccc3Oc3[nH]c(=O)n(C(C)C)c(=O)c32)c(=O)[nH]c1=O (centres undefined) | -18.3% | 8.91µM* | 24.1% | 1.34µM* | 4.23* | ? | 5.17µM* | ?
Cc1c(C=C2C(=O)N(C)C(=O)N(C)C2=O)c(=O)n(-c2ccccc2)n1C | -1.4% | -5.2% | ? | ? | nt | nt | nt | nt
O=c1nc(/C=C/c2ccc(Cl)cc2Cl)cc(C(F)(F)F)[nH]1 | -9.6% | 10µM* | 3.1% | 26.7µM* | 7.52* | 3.16µM* | ? | 37.0%
O=c1[nH]c(=O)n(-c2ccc(Br)cc2)c(O)c1C=NCCN1CCCCC1 | 0.0% | 5.8% | -15.2% | -9.7% | nt | nt | nt | nt
NC(N)=Nc1ccc2[nH]c3c(c2c1)C[C@@]1(O)[C@H]2Cc4ccc(O)c5c4[C@@]1(CCN2CC1CC1)[C@H]3O5 | -14.2% | 35.5µM* | ? | 0.947µM* | nt | nt | nt | nt | USP1 UbRho=?
O=C(/C=C/c1ccccc1)c1c(O)n(CCc2ccccc2)c(=O)[nH]c1=O | -77.1% | ? | 2.4% | -9.5% | 2* | ? | 18.4µM* | 22.0%
CN1CCc2cc3c(cc2C1O)OCO3 (centres undefined) | nt | -8.2% | nt | nt | nt | nt | nt | nt
CN1C(=O)C(=Cc2ccccc2OS(=O)(=O)c2ccccc2)C(=O)N(C)C1=O | 4.0% | 25.1µM* | 9.6% | 5.32µM* | 26.7* | 11.2µM* | 20.4% | -13.1% | TbPYK confirm=20µM*;TbPYK ADP-Glo=?
COC(=O)C1=Nc2ccccc2/C1=C\c1c(O)n(-c2ccc(Br)cc2)c(=O)[nH]c1=O | -12.1% | 79.4µM* | 9.0% | 1.68µM* | 21.2* | ? | 29.6% | -8.9%
O=C1NC(=O)C(=Cc2ccccc2OCCOc2ccc([N+](=O)[O-])cc2)C(=O)N1 | 52.7% | 44.7µM* | -7.7% | 5.97µM* | 26.7* | 10µM* | 20.1% | ?
COc1ccc2[nH]cc(C3=CCNCC3)c2c1 | nt | -1.1% | nt | nt | nt | nt | nt | nt | USP1 UbRho=52.7µM*
O=C(O)/C=C/C(=O)c1ccc2c(c1)CCc1ccccc1-2 | -52.9% | 3.55µM* | -6.3% | 5.97µM* | 3.77* | ? | ? | ? | TbPYK confirm=12.6µM*;TbPYK ADP-Glo=15.8µM*
Cc1cc(C)cc(OCC(=O)Nc2ccc(Cl)cc2C(=O)c2ccccc2)c1 | nt | -22.3% | nt | nt | nt | nt | nt | nt
